This note sets out measurements from PubChem BioAssay (Tox21).

Unmarked numbers belong to inactive results. Results filed as inconclusive are left out. Activity calls are given as the source filed them. Unless noted, calls come from the whole dose curve.

Assay [1] concerns the target Thyrotropin receptor (Homo sapiens) (UniProt P16473). Put plainly: qHTS assay to identify small molecule agonists of the thyroid stimulating hormone receptor (TSHR) signaling pathway (AID 1224843). Note: nearly all actives have a fitted effect of over 45% in size. In short, it runs like this: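 Cell line HEK293 with TSHR; density 800/well. Exposure 30 min RT. Readout HTRF cAMP (cAMP-d2/anti-cAMP-cryptate), 1 h RT before reading.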
Assay [2] is described as follows: qHTS assay to identify small molecule agonists of the hypoxia (HIF-1) signaling pathway - cell viability counter screen (AID 1224844). Note: nearly all actives have a fitted effect of over 50% in size. Note: potency is the fitted concentration of half-maximal effect. In short, it runs like this: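 Multiplexed with the HRE beta-lactamase assay, this viability read used CellTiter-Glo luminescence (30 min, RT) on HRE-bla ME-180 cells treated 17 hrs with compounds in 0.5% dialyzed FBS medium.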
Assay [3] in a line: qHTS assay to identify small molecule agonists of H2AX (AID 1224845; active = well fitted activation curve with a large enough effect in the signal ratio in the repeat runs, not every such curve was filed as active; the % refers to the signal ratio). In short, it runs like this:
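Wild-type CHO-K1 cells plated overnight, then exposed 3 hr at 37C to compounds at 15 concentrations (0.76% DMSO). Lysed, then HTRF anti-pH2AX(S139)-cryptate/anti-H2AX-d2 detection after 24 hr at room temperature; emissions 665 and 620 nm.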

Assay [4] in a line: qHTS assay to identify small molecule agonists of the hypoxia (HIF-1) signaling pathway (AID 1224846; active = well fitted activation curve with a large enough effect in the signal ratio in the repeat runs, not every such curve was filed as active; the % refers to the signal ratio). Put shortly:
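Hypoxia-pathway activation was scored as increased beta-lactamase from an HRE-controlled reporter in ME-180 cells; plated at 2,000 cells per well with 0.5% dialyzed FBS, they were exposed 17 hrs to compounds and then given CCF4-AM.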

The nature of assay [5]: qHTS assay to identify small molecule agonists of H2AX - cell viability counter screen (AID 1224847). Note: top concentration of the series differs between compounds; nearly all actives have a fitted effect of over 30% in size. Put shortly: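 Counter-screen for viability: CellTiter-Glo ATP luminescence read after 3 h compound treatment (15-point titration, 0.76% DMSO final) of CHO-K1 cells at 37C, with 30 min room-temperature reagent incubation.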
A short description of assay [6]: qHTS RealTime-Glo MT Cell Viability Assay in HepG2 cells - 24 hour (AID 1224867; active = well fitted curve in the direction sought with a large enough effect in the repeat runs; an effect the other way counts as inactive or inconclusive; note: nearly all actives have a fitted effect of over 50% in size). In short, it runs like this:
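Tox21 10K library screened in qHTS format on HepG2 cells carrying RealTime-Glo reagents. Compounds were added after a 5 h preincubation, and the luminescent signal from continuous culture was measured repeatedly during 40 h treatment.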

A short description of assay [7]: qHTS RealTime-Glo MT Cell Viability Assay in HEK293 cells - 32 hour (AID 1224868; active = well fitted curve in the direction sought with a large enough effect in the repeat runs; an effect the other way counts as inactive or inconclusive; note: nearly all actives have a fitted effect of over 50% in size; note: potency is the fitted concentration of half-maximal effect; for activity change, negative = cytotoxic: top concentration of the series differs between compounds). Put shortly: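 Luminescence generated by NanoLuc from substrate produced by living HEK293 cells served as the viability signal. Each value reflects the reading at its stated time point during continuous 40 h compound exposure at 37 C.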
The nature of assay [8]: A CellTox Green Cytotoxicity Assay to monitor cytotoxicity in HEK293 cells - 0 hour (AID 1224869; active = well fitted curve in the direction sought with a large enough effect in the repeat runs; an effect the other way counts as inactive or inconclusive; note: nearly all actives have a fitted effect of over 50% in size; note: potency is the fitted concentration of half-maximal effect). Put shortly:
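Seeding of HEK293 cells together with cytotoxicity dye preceded a 5 h incubation at 37 C/5% CO2. Test compounds in DMSO were then added and fluorescence monitored across 40 h.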

The nature of assay [9]: qHTS assay to identify small molecule antagonists of the estrogen related receptor (ERR) signaling pathway from Tox21 library (AID 1224848; active = well fitted curve in the direction sought with a large enough effect in the repeat runs; an effect the other way counts as inactive or inconclusive; note: nearly all actives have a fitted effect of over 50% in size; note: potency is the fitted concentration of half-maximal effect). Put shortly: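 Screening used an ERR reporter line supplied by NTP, exposed for 18 h at 37 C to library compounds delivered in DMSO. Signal was luciferase luminescence developed with ONE-Glo at room temperature for 30 min.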
The nature of assay [10]: qHTS assay to identify small molecule agonists of the estrogen related receptor (ERR) signaling pathway from Tox21 library (AID 1224849). Note: nearly all actives have a fitted effect of over 15% in size. Conditions: ERR reporter cell line, ONE-Glo luciferase, 18 h; at 92.4 µM (top of the series) unless noted. In short, it runs like this: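 Six hours post-seeding at 37 C/5% CO2, ERR cells receive DMSO-solubilised compounds; after 18 h at 37 C, ONE-Glo reagent is applied and luminescence recorded.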
% is set by controls: 0 for no effect and ±100 for the full control effect.

Sequence of Thyrotropin receptor (Homo sapiens) (P16473 whole entry, looked up): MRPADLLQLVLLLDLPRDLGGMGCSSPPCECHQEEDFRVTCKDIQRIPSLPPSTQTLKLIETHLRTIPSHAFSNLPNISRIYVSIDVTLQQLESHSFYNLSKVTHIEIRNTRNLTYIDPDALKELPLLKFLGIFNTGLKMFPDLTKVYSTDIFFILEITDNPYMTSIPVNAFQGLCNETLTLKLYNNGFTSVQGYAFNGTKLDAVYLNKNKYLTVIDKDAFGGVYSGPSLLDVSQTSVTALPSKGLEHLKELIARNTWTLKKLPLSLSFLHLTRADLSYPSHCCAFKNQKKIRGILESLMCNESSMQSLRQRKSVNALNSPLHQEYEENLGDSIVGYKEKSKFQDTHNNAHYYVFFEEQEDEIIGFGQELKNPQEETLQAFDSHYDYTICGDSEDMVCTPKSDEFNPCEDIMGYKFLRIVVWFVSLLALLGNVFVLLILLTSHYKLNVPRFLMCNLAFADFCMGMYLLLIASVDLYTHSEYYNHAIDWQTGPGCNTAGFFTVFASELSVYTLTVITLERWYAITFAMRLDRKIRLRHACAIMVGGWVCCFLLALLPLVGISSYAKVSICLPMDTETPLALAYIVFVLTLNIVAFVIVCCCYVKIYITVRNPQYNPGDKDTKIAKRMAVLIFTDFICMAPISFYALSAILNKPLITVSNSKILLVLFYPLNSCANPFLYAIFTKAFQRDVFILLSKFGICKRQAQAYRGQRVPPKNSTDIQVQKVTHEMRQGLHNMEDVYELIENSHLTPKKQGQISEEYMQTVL

For `O=C(O)c1ccccc1-n1cc(C(=O)O)c(=O)c2cc(Nc3c(F)cc(F)cc3Cl)c(Cl)cc21`, the Potency entry in assay [1], in assay [2], in [3], in assay [5] and in [7] was “inactive” in each case. Also, the outcome in assay [4] and in [6] was inactive.
For the compound `FC(F)(Cl)C(F)(Cl)Cl`, the Potency entry in assay [1], in assay [2], in assay [3], in [5], in assay [7] and in [8] was “inactive” throughout. Besides, the call in assay [4] and in [6] was inactive.
On to `CCCC(=O)OCCC(C)C`, for which the Potency entry in [1], in [2], in [3], in [5], in assay [7] and in [8] was “inactive” throughout. Also, the result in assay [4] and in assay [6] was inactive.
For `COC=O`, the activation is 0.0799% [at 8.39 µM] in assay [1] and -0.206% [at 7.01 µM] in assay [4]. For the same compound, the results for the activity change, negative = cytotoxicity in assay [2], in [5] and in assay [6] were 10.2% [at 6.97 µM], -3.81% [at 14 µM] and 4.56% [at 6.97 µM], respectively. For the same compound, in [3], the activation (H2AX phosphorylation) was -1.42% [at 14 µM]. In addition, in assay [9], the activity, negative = inhibition is 14% [at 8.39 µM]. Further, in assay [10], the activity change, positive = activation is 6.68% [at 8.39 µM]. For the same compound, the activity change, negative = cytotoxic in [7] was 18.9% [at 6.97 µM]. Besides, the cytotoxicity in assay [8] was -7.29% [at 6.97 µM].
Turning to `CC(C)(C)c1cc(C=O)cc(C(C)(C)C)c1O`, the Potency result in [1], in assay [2], in assay [3], in assay [5], in [7] and in assay [8] was “inactive” in each case. The outcome in assay [4] and in assay [6] was inactive.
As for `CC(C)=CCC[C@H](C)CCO`, the Potency entry in assay [1], in assay [2], in [3], in assay [5], in [7] and in assay [8] was “inactive” in each case. In addition, the compound was called inactive in [4] and in assay [6].
Regarding `C/C=C1\[C@H]2C=C(C)C[C@]1(N)c1ccc(=O)[nH]c1C2`, the Potency entry in assay [1], in assay [2], in [3], in assay [5], in [7] and in assay [8] was “inactive” throughout. For the same compound, the compound was called inactive in assay [4] and in assay [6].
Turning to `CC(C)Oc1ccccc1O`, the Potency entry in [1], in assay [2], in assay [3], in assay [5], in assay [9] and in assay [8] was “inactive” each time. In addition, the outcome in assay [4] and in [6] was inactive.
On to `Cc1cc(C)c(C)c(O)c1`, for which the Potency entry in [1], in assay [2], in assay [3], in [5], in assay [9] and in [7] was “inactive” throughout. Moreover, the Potency entry in assay [8] is “inactive”. Also, the compound was called inactive in assay [4] and in assay [6]. The activity change, positive = activation in assay [10] was 1.16%.
Regarding `CC(O)C(C)O` (configuration not stated), the Potency entry in assay [1], in assay [2], in assay [3], in [5], in [7] and in [8] was “inactive” each time. The call in assay [4] and in [6] was inactive.
Take `NC(=O)c1ccccc1C(N)=O`: the Potency entry in [1], in assay [3] and in assay [5] was “inactive” in each case. Moreover, the Potency is 49.2 µM (active) in assay [2], 48.8 µM (active) in [9], 31 µM (active) in assay [7] and 49.2 µM (active) in assay [8]. The call in assay [4] was inactive. In addition, the activity change, positive = activation in [10] is -52.8%.
In the case of `CCCCCCCCOCCCN`, the Potency entry in [1], in assay [2], in assay [3], in assay [5], in assay [7] and in assay [8] was “inactive” throughout. The outcome in [4] and in assay [6] was inactive.
On to `O=C1c2ccccc2C(=O)C1c1ccc2ccccc2n1`, for which the Potency entry in assay [1], in [2], in assay [3] and in assay [5] was “inactive” in each case. The compound was classed as inactive in assay [4] and in assay [6].
Take `CCCC(=O)OCc1ccccc1`: the Potency entry in assay [1], in assay [2], in assay [3], in [5], in [9] and in [7] was “inactive” each time. For the same compound, in assay [8], the Potency entry was “inactive”. Moreover, the compound was called inactive in assay [4]. Besides, the activity change, positive = activation in [10] is 0.0767%.
As to `O=C(Cl)c1ccc(F)c(Cl)c1`, the Potency result in [1], in [2], in [3], in [5], in [9] and in assay [8] was “inactive” throughout. For the same compound, the compound was called inactive in [4] and in [6]. Moreover, the activity change, positive = activation in [10] is -7.97%.
As for `CCCCCO`, the Potency entry in assay [1], in assay [2], in assay [3], in assay [5], in assay [9] and in assay [7] was “inactive” each time. For the same compound, the Potency result in assay [8] is “inactive”. Further, the result in [4] and in assay [6] was inactive. In assay [10], the activity change, positive = activation is -0.565%.
For the compound `CCCC1CCOC(C)S1` (configuration not stated), the Potency result in assay [1], in assay [2], in assay [3], in assay [5], in [7] and in assay [8] was “inactive” in each case. In addition, the compound was called inactive in assay [4] and in [6].
For `O=[N+]([O-])c1ccc(Cl)cc1Cl`, the Potency result in [1], in assay [2], in assay [3], in assay [5], in [7] and in [8] was “inactive” throughout. The compound was classed as inactive in [4] and in assay [6].
Turning to `OCCc1ccncc1`, the Potency entry in assay [1], in [2], in assay [3], in assay [5] and in assay [9] was “inactive” throughout. For the same compound, the call in [4] and in assay [6] was inactive. For the same compound, the activity change, positive = activation in assay [10] is 1.06%.
Consider `CC(C)=CCC/C(C)=C/C=N/O`, for which the Potency entry in [1], in assay [2], in assay [3], in assay [5], in assay [7] and in assay [8] was “inactive” each time. In addition, the call in assay [4] and in [6] was inactive.
Turning to `CC(C(=O)O)c1ccc2c(c1)Cc1cccnc1O2` (configuration not stated), the Potency entry in assay [1], in assay [2], in assay [3], in assay [5], in [7] and in assay [8] was “inactive” each time. Besides, the compound was called inactive in [4] and in assay [6].
On to `COC(=O)/C=C/C(C)=C\C=C\C(C)=C\C=C\C=C(C)\C=C\C=C(C)\C=C\C(=O)O`, for which the Potency entry in assay [1], in assay [2], in assay [3], in assay [5], in assay [9] and in [7] was “inactive” throughout. The Potency result in assay [8] was “inactive”. The outcome in assay [4] and in [6] was inactive. Also, in [10], the activity change, positive = activation is 4.73%.
Take `Cc1cc(N)n(-c2ccccc2)n1`: the Potency entry in [1], in assay [2], in [3], in [5], in assay [9] and in [7] was “inactive” throughout. The Potency entry in assay [8] was “inactive”. The result in assay [4] was inactive.
For `Nc1ccc(F)cc1F`, the Potency entry in assay [1], in [2], in assay [3], in assay [5] and in assay [7] was “inactive” in each case. Further, the compound was called inactive in assay [4] and in [6].
As for `C[Si](C)(C)O[Si](C)(C)O[Si](C)(C)C`, the Potency entry in assay [1], in assay [2], in assay [3], in assay [5], in [7] and in assay [8] was “inactive” in each case. Moreover, the compound was classed as inactive in assay [4] and in assay [6].
